Measurements taken from PubChem BioAssay AID1159580 (chemical genetic matrix, 2015).
“And” between values parts separate entries of the source, which are not always exact repeats. Identical values can stand only once. The campaign covered roughly 5,500 compounds. About 2,000 (36%) were called active. Another 18% or so got no clear call; they are omitted. Rule as the data show it: active = normalized growth mostly below about 0.91 (no sharp cut-off); inconclusive = no clear call, values can overlap the other calls; inactive = mostly above about 0.92. The list shows a part of the results.

Assay: chemical genetic growth profiling, strain panel (AID 1159580);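 also: tested at 20 µM; growth read once vehicle control cultures reached saturation at 30 °C; 1 = growth at the plate median or of vehicle wells; lower values mean less growth of the strain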
Conditions: S. cerevisiae deletion strains, growth OD

Measured: normalized growth

O=C(CCCN1CC=C(n2c(=O)[nH]c3ccccc32)CC1)c1ccc(F)cc1
inactive: locus YAL013W, strain DEP1, hits give low values 0.99 | locus YAL021C, strain ccr4, hits give low values 0.958 | locus YAL026C, strain drs2, hits give low values 0.992 | locus YAL030W, strain snc1, hits give low values 0.988 | locus YBL061C, strain skt5, hits give low values 0.989 | locus YBR009C, strain hhf1, hits give low values 0.979 | locus YBR021W, strain FUR4, hits give low values 0.953 | locus YBR023C, strain chs3, hits give low values 0.983 | locus YBR171W, strain sec66, hits give low values 0.963 | locus YBR229C, strain ROT2, hits give low values 0.949 | locus YBR231C, strain swc5, hits give low values 0.953 | locus YBR279W, strain paf1, hits give low values 0.972 | locus YCL011C, strain gbp2, hits give low values 0.975 | locus YCL016C, strain dcc1, hits give low values 1 | locus YCL029C, strain bik1, hits give low values 0.973 | locus YCL069W, strain vba3, hits give low values 0.992 | locus YCR088W, strain abp1, hits give low values 1 | locus YDL005C, strain med2, hits give low values 0.973 | locus YDL035C, strain GPR1, hits give low values 0.972 | locus YDL040C, strain nat1, hits give low values 0.992 | locus YDL074C, strain BRE1, hits give low values 0.984 | locus YDL101C, strain DUN1, hits give low values 0.976 | locus YDL134C, strain PPH21, hits give low values 0.983 | locus YDL185W, strain tfp1, hits give low values 0.991 | locus YDL192W, strain arf1, hits give low values 0.983 | locus YDR001C, strain nth1, hits give low values 0.974 | locus YDR069C, strain doa4, hits give low values 0.952 | locus YDR101C, strain arx1, hits give low values 0.983 | locus YDR137W, strain rgp1, hits give low values 0.993 | locus YDR150W, strain NUM1, hits give low values 0.968 | locus YDR159W, strain sac3, hits give low values 0.989 | locus YDR162C, strain NBP2, hits give low values 0.978 | locus YDR195W, strain ref2 0.936 | locus YDR297W, strain sur2, hits give low values 0.984 | locus YDR318W, strain mcm21, hits give low values 0.991 | locus YDR334W, strain swr1, hits give low values 0.976 | locus YDR335W, strain msn5, hits give low values 0.979 | locus YDR388W, hits give low values 0.986 | locus YDR392W, strain spt3, hits give low values 0.994 | locus YDR502C, strain sam2, hits give low values 0.968 | locus YEL003W, strain gim4, hits give low values 0.99 | locus YEL037C, strain rad23, hits give low values 1 | locus YEL061C, strain CIN8 (second series), hits give low values 0.981 | locus YEL061C, strain CIN8, hits give low values 0.985 | locus YER015W, strain faa2, hits give low values 0.969 | locus YER016W, strain bim1, hits give low values 1.01 | locus YER110C, hits give low values 0.957 | locus YER111C, strain swi4, hits give low values 0.975 | locus YER155C, strain BEM2 (second series), hits give low values 0.929 | locus YER155C, strain BEM2, hits give low values 0.996 | locus YER167W, strain BCK2, hits give low values 0.982 | locus YFR010W, strain ubp6, hits give low values 0.993 | locus YGL078C, strain dbp3, hits give low values 0.976 | locus YGL086W, strain mad1, hits give low values 0.976 | locus YGL167C, strain pmr1, hits give low values 0.979 | locus YGL173C, strain kem1, hits give low values 1 | locus YGL227W, strain vid30, hits give low values 0.953 | locus YGL240W, strain doc1, hits give low values 0.953 | locus YGL248W, strain PDE1, hits give low values 0.982 | locus YGL253W, strain hxk2, hits give low values 0.981 | locus YGR078C, strain PAC10, hits give low values 0.985 | locus YGR135W, strain pre9, hits give low values 0.968 | locus YGR229C, strain SMI1, hits give low values 0.992 | locus YGR252W, strain gcn5, hits give low values 0.906 | locus YHR013C, strain ard1, hits give low values 1.01 | locus YHR027C, strain rpn1, hits give low values 0.977 | locus YHR030C, strain SLT2, hits give low values 0.991 and 0.98 | locus YHR079C, strain IRE1 (second series), hits give low values 0.989 | locus YHR079C, strain IRE1, hits give low values 0.971 | locus YHR094C, strain hxt1, hits give low values 0.994 | locus YHR129C, strain ARP1, hits give low values 0.994 | locus YHR142W, strain chs7, hits give low values 0.983 | locus YHR200W, strain rpn10, hits give low values 0.99 | locus YIL066C, strain RNR3, hits give low values 0.971 | locus YIL073C, strain SPO22, hits give low values 1.02 | locus YIL125W, strain kgd1, hits give low values 0.99 | locus YIR030C, strain dcg1, hits give low values 0.972 | locus YJL092W, strain hpr5, hits give low values 0.984 | locus YJL095W, strain BCK1 (second series), hits give low values 0.996 | locus YJL095W, strain BCK1, hits give low values 1.03 and 0.998 | locus YJL115W, strain asf1, hits give low values 0.975 | locus YJL129C, strain trk1, hits give low values 0.939 | locus YJL134W, strain LCB3, hits give low values 0.979 | locus YJL154C, strain vps35, hits give low values 0.994 | locus YJL164C, strain tpk1, hits give low values 0.994 | locus YJL166W, strain qcr8, hits give low values 0.971 | locus YJL168C, strain set2, hits give low values 0.999 | locus YJL187C, strain SWE1 (second series), hits give low values 0.978 | locus YJL187C, strain SWE1, hits give low values 0.988 | locus YJR043C, strain POL32, hits give low values 0.995 | locus YJR066W, strain TOR1, hits give low values 0.93
